# From a collection of fitness landscapes (doi:10.1126/science.1257360)
# In all, about 140,000 sequences were measured (“enrichment ratio after two sorts for PhoP signalling”: median about 0, highest 2% from about 11 on). The sample holds the highest values, similar sequences and a random draw of the others, so the mix is not that of the screen.
# B1: PhoQ; a variant is named by its letters at X, in order, P23837 (parent)
# chain: MKKLLRLFFPLSLRVRFLLATAAVVLVLSLAYGMVALIGYSVSFDKTTFRLLRGESNLFYTLAKWENNKLHVELPENIDKQSPTMTLIYDENGQLLWAQRDVPWLMKMIQPDWLKSNGFHEIEADVNDTSLLLSGDHSIQQQLQEVREDDDDAEMTHSVAVNVYPATSRMPKLTIVVVDTIPVELKSSYMVWSWFIYVLSANLLLVIPLLWVAAWWSLRPIEALAKEVRELEEHNRELLNPATTRELTSLVRNLNRLLKSERERYDKYRTTLTDLTHSLKTPLXXLQXXLRSLRSEKMSVSDAEPVMLEQISRISQQIGYYLHRASMRGGTLLSRELHPVAPLLDNLTSALNKVYQRKGVNISLDISPEISFVGEQNDFVEVMGNVLDNACKYCLEFVEISARQTDEHLYIVVEDDGPGIPLSKREVIFDRGQRVDTLRPGQGVGLAVAREITEQYEGKIVAGESMLGGARMEVIFGRQHSAPKDE
# Variants of: B1
# Assay: enrichment ratio after two sorts for PhoP signalling (ratio (wild type AVST 3.29)); higher = more functional
# Details: with PhoP (E. coli)
row,Variant,enrichment ratio
1,YALF,3.8
2,PCNL,≤ 0.25
3,QLCD,≤ 0.25
4,TKMD,0.263
5,FIAQ,≤ 0.25
6,FTMY,4.04
7,RWMS,≤ 0.25
8,HEMF,≤ 0.25
9,HEPH,≤ 0.25
10,HEVN,≤ 0.25
11,SQCV,6.68
12,GIMF,6.62
13,GYMF,≤ 0.25
14,SNCV,14.2
15,WQCV,≤ 0.25
16,SNMF,19.4
17,HEPN,18.8
18,SLMF,2.69
19,GNMF,15.2
20,EGYW,≤ 0.25
21,FYIV,≤ 0.25
22,VIWQ,≤ 0.25
23,NEFL,≤ 0.25
24,HMPY,≤ 0.25

row,Variant,enrichment ratio
1,RMDS,≤ 0.25
2,WDAC,≤ 0.25
3,ILVT,≤ 0.25
4,GQDA,≤ 0.25
5,SNIV,9.73
6,TPLI,≤ 0.25
7,SNLT,7.56
8,SNMI,19.8
9,SRLI,6.88
10,SNMR,1.49
11,SNVA,6.33
12,SNLA,6.53
13,SNYV,0.433
14,SNLS,11.5
15,SNLI,11.3
16,SNMV,18.5
17,PWPK,≤ 0.25
18,GTKI,≤ 0.25
19,MYMW,≤ 0.25
20,HSYK,≤ 0.25
21,GPQG,≤ 0.25
22,KMHW,≤ 0.25
23,GDTD,≤ 0.25
24,DSIT,≤ 0.25

row,Variant,enrichment ratio
1,NPMD,≤ 0.25
2,WFPK,≤ 0.25
3,QDRV,≤ 0.25
4,DPTF,≤ 0.25
5,PMYV,≤ 0.25
6,YTLQ,12.8
7,VYLQ,≤ 0.25
8,GYLQ,≤ 0.25
9,VTLQ,11.3
10,QPLQ,≤ 0.25
11,FTLQ,6.79
12,TTLQ,10.7
13,VFLQ,≤ 0.25
14,GTLQ,15.2
15,SQPR,≤ 0.25
16,IAGV,≤ 0.25
17,HKDW,≤ 0.25
18,GERY,≤ 0.25
19,SAVR,≤ 0.25
20,MMAP,≤ 0.25
21,RAVP,≤ 0.25
22,WSVY,≤ 0.25
23,STPW,≤ 0.25
24,SIMG,13.2

row,Variant,enrichment ratio
1,SIGG,6.86
2,TING,13.9
3,PLTG,≤ 0.25
4,SLTG,12.5
5,NING,≤ 0.25
6,KYNG,≤ 0.25
7,SING,13.7
8,SLNG,0.339
9,KYMG,≤ 0.25
10,WLTG,≤ 0.25
11,RING,≤ 0.25
12,DHDM,≤ 0.25
13,DCPT,≤ 0.25
14,ELTP,≤ 0.25
15,IKSW,≤ 0.25
16,GMDV,≤ 0.25
17,TNRI,≤ 0.25
18,SCYN,≤ 0.25
19,YRVE,≤ 0.25
20,SFTG,5.29
21,SITG,16.2
22,SQTG,9.26
23,STTG,7.62
24,SSTG,12.4

row,Variant,enrichment ratio
1,KYTG,≤ 0.25
2,LIWW,≤ 0.25
3,TSIP,≤ 0.25
4,IDFC,≤ 0.25
5,QELP,≤ 0.25
6,TGAS,14
7,NGAS,0.365
8,ADAS,≤ 0.25
9,TDAS,11.6
10,CSAS,36.6
11,RGAS,≤ 0.25
12,KDAS,≤ 0.25
13,KSAS,≤ 0.25
14,CSAT,≤ 0.25
15,PRQF,≤ 0.25
16,AFYG,≤ 0.25
17,EQHW,≤ 0.25
18,ESQM,≤ 0.25
19,WSTG,≤ 0.25
20,PICR,≤ 0.25
21,QESA,≤ 0.25
22,TESA,11.7
23,MESI,12.5
24,TESQ,22.8

row,Variant,enrichment ratio
1,QESI,7.8
2,MMSI,8.62
3,NESA,≤ 0.25
4,MCSK,≤ 0.25
5,NESQ,≤ 0.25
6,MQSI,≤ 0.25
7,QESQ,≤ 0.25
8,MCSI,12.5
9,HEMY,≤ 0.25
10,TSHA,3
11,IPQD,≤ 0.25
12,HTSR,≤ 0.25
13,FRDI,≤ 0.25
14,TEQS,7.71
15,GWCG,≤ 0.25
16,TLDG,≤ 0.25
17,PGHR,≤ 0.25
18,TESK,6.64
19,TESI,13.5
20,TESR,6.55
21,QGNK,≤ 0.25
22,RDYI,≤ 0.25
23,QMSV,10.5
24,TSGN,14.9

row,Variant,enrichment ratio
1,LTGN,≤ 0.25
2,YTGN,≤ 0.25
3,TGGN,13.9
4,NSGN,≤ 0.25
5,THGN,≤ 0.25
6,QPGN,≤ 0.25
7,TTGN,21.9
8,KSGN,≤ 0.25
9,FFGN,≤ 0.25
10,KCGN,≤ 0.25
11,QGGN,14.7
12,TNRW,≤ 0.25
13,LWKV,≤ 0.25
14,IVDK,≤ 0.25
15,EHTD,≤ 0.25
16,NKKA,≤ 0.25
17,MHGI,≤ 0.25
18,QKAH,≤ 0.25
19,KQVW,≤ 0.25
20,ECVR,≤ 0.25
21,KPPV,≤ 0.25
22,MEGN,10.8
23,MAGN,13.5
24,MMGN,≤ 0.25

row,Variant,enrichment ratio
1,NAGN,≤ 0.25
2,KAGN,≤ 0.25
3,MCGN,16.3
4,WWPI,≤ 0.25
5,DCFD,≤ 0.25
6,MIWI,3.74
7,MDYF,≤ 0.25
8,MTYF,7.02
9,MIAD,≤ 0.25
10,MILQ,14
11,MIAA,11.7
12,MELQ,3.81
13,MKAA,≤ 0.25
14,MIYI,24.3
15,MITA,≤ 0.25
16,MIYF,24.3
17,MIFA,≤ 0.25
18,KCES,≤ 0.25
19,FVYA,≤ 0.25
20,FGWI,≤ 0.25
21,LDYV,≤ 0.25
22,DLSC,≤ 0.25
23,IAQI,≤ 0.25
24,MIFC,≤ 0.25

row,Variant,enrichment ratio
1,MIGH,18.2
2,MITH,≤ 0.25
3,MITI,14.6
4,MILY,0.599
5,MISK,≤ 0.25
6,MILA,1.31
7,MISC,23
8,MIMF,0.51
9,MIYH,7.94
10,MIGF,11.9
11,MIHF,3.77
12,NIWL,≤ 0.25
13,WCMF,≤ 0.25
14,KFLW,≤ 0.25
15,SFFA,≤ 0.25
16,IEDQ,≤ 0.25
17,TAFY,2.48
18,RVSG,≤ 0.25
19,LAEY,≤ 0.25
20,GIVQ,2.03
21,MITV,17.2
22,MIAT,12.1
23,MIFT,≤ 0.25
24,MIAQ,14.7

row,Variant,enrichment ratio
1,MIMV,≤ 0.25
2,MIWV,≤ 0.25
3,MSAQ,9.85
4,MILT,≤ 0.25
5,MFAQ,≤ 0.25
6,HFIN,≤ 0.25
7,LDFC,≤ 0.25
8,MDHH,≤ 0.25
9,PDDC,≤ 0.25
10,IFMI,≤ 0.25
11,WEFI,≤ 0.25
12,KCNC,≤ 0.25
13,TGNC,61.8
14,SLNC,≤ 0.25
15,STNC,≤ 0.25
16,TCNC,14.3
17,THNC,11.9
18,NHNC,≤ 0.25
19,SNNC,18.6
20,KSNC,≤ 0.25
21,RGNC,≤ 0.25
22,SHNC,0.752
23,NGNC,≤ 0.25
24,SIFT,≤ 0.25

row,Variant,enrichment ratio
1,PGDY,≤ 0.25
2,QRCP,≤ 0.25
3,NMAF,≤ 0.25
4,QMGQ,≤ 0.25
5,QVAS,≤ 0.25
6,SKNA,≤ 0.25
7,DLFK,≤ 0.25
8,DATT,≤ 0.25
9,SHNF,9.74
10,KDNC,≤ 0.25
11,SHNQ,0.892
12,TANC,12.1
13,FDNC,≤ 0.25
14,TDNC,13.4
15,NHNQ,≤ 0.25
16,THNQ,30.9
17,IANC,≤ 0.25
18,TFNC,2.85
19,TFNQ,13.4
20,KANC,≤ 0.25
21,YCNQ,≤ 0.25
22,TNPA,≤ 0.25
23,VGFR,≤ 0.25
24,YITS,0.602

row,Variant,enrichment ratio
1,ECNN,≤ 0.25
2,KVKT,≤ 0.25
3,GNYR,≤ 0.25
4,DIML,≤ 0.25
5,TESL,12.5
6,AQSL,7.47
7,MESL,13.9
8,MMSL,6.66
9,AHSL,0.581
10,QESL,0.967
11,AESL,11.7
12,MDSL,≤ 0.25
13,NESL,≤ 0.25
14,RWWS,≤ 0.25
15,RAAP,≤ 0.25
16,FFQI,≤ 0.25
17,NMFS,≤ 0.25
18,AIQP,≤ 0.25
19,ERDH,≤ 0.25
20,PVNI,≤ 0.25
21,TVNW,≤ 0.25
22,FVNS,≤ 0.25
23,TVNY,≤ 0.25
24,TVNS,18.9

row,Variant,enrichment ratio
1,TVNI,12.6
2,WILF,≤ 0.25
3,MDWW,≤ 0.25
4,ACPI,9.4
5,RIAV,≤ 0.25
6,HQNT,≤ 0.25
7,IGGC,≤ 0.25
8,THMG,2.89
9,SHMW,0.684
10,THCG,5.77
11,SHCG,16.6
12,SHMG,17.8
13,SHVG,≤ 0.25
14,REDG,≤ 0.25
15,WCII,≤ 0.25
16,ENIH,≤ 0.25
17,MRCK,≤ 0.25
18,MGLF,2.83
